The structures appear in SMILES notation. Several values for one entry are separate records, joined by “and”; a condition that tells them apart may be missing. Equal entries are not always repeated. Records with an inconclusive call do not appear. Some structures have more than one record in an assay (separate samples or runs), and their calls can disagree. Activity calls are given as the source filed them. Unless noted, calls follow the shape of the dose curve; as a rule, active = well fitted curve in the direction sought with a large enough effect in the repeat runs; inconclusive = weak or mixed curves; inactive = no such curve, though single readings can be large; an effect the other way counts as inactive or inconclusive.

This passage reports outcome, Potency and max activation results from PubChem BioAssay (Tox21).

The nature of test [1]: Caspase-3/7 induction in CHO-K1 cells by small molecules, qHTS assay (AID 1346980). Also: nearly all actives have a fitted effect of over 15% in size. In a few lines:
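Wild-type CHO-K1 cells exposed to compounds for 17hr at 37 C, 5% CO2. Caspase-3/7 activity then measured by Caspase-Glo 3/7 luminescence after 30min at room temperature.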

Test [2] can be described thus: Caspase-3/7 induction in HepG2 cells by small molecules, qHTS cell viability counter screen (AID 1346981). Also: series mostly up to about 92 µM; nearly all actives have a fitted effect of over 30% in size. The method, boiled down:
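Treatment of HepG2 cells with DMSO-delivered compounds ran 16 hr at 37 C following a 5-hr pre-incubation of 2,000 cells/well. CellTiter-Fluor fluorescence, read after 1 hr, served as the viability measure in a qHTS format.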

Test [3] concerns the target Nuclear receptor subfamily 1 group I member 2 (Homo sapiens) (UniProt O75469). In words: Human pregnane X receptor (PXR) small molecule agonists, qHTS assay (AID 1346982). Also: nearly all actives have a fitted effect of over 35% in size. Also: potency is read from the fitted curve at half-maximal effect. The method, boiled down:
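Stable HepG2 line reporting PXR-mediated CYP3A4 expression via luciferase. Treatment: 24 hr with compounds in DMSO at 37 C. Detection: ONE-Glo luminescence.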

Test [4] deals with Cytochrome P450 2C9 (Homo sapiens) (UniProt P11712). In words: Cytochrome P450 Family 2 Subfamily C Member 9 (CYP2C9) small molecule antagonists: luciferase reporter qHTS assay (AID 1671198). Also: series mostly up to about 120 µM; nearly all actives have a fitted effect of over 50% in size. The method, boiled down:
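P450-Glo proluciferin substrate with CYP2C9 enzyme; 10 min RT preincubation, then NADPH regeneration 1 h at 37C; luciferin detection reagent 20 min RT, luminescence in relative luminescence units.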

Test [5] deals with Acetylcholinesterase (Homo sapiens) (UniProt P22303). The test can be described thus: Acetylcholinesterase (AChE) small molecule antagonists: enzyme-based qHTS assay (AID 1347397; calls by dose curve; also: nearly all actives have a fitted effect of over 55% in size; also: potency is read from the fitted curve at half-maximal effect). The conditions noted are these: Potency: AChE enzyme activity inhibition. The method, boiled down:
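Colorimetric DTNB read-out of thiocholine released from acetylthiocholine by recombinant human AChE (50 mU/mL as dispensed). Compounds were preincubated 30 min at RT before substrate/DTNB addition, with a 10 min RT reaction.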

For test [6] the target is unchanged. In words: Acetylcholinesterase (AChE) small molecule antagonists: fluorescence cell-based qHTS assay (AID 1347398; calls by dose curve; also: nearly all actives have a fitted effect of over 50% in size; also: potency is read from the fitted curve at half-maximal effect). The conditions noted are these: Potency: AChE activity. In a few lines: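 SH-SY5Y, 2,000 cells/well, attached overnight; cmpd 30 min 37 C; acetylthiocholine/Thiolite Green cocktail 40 min RT; fluorescence Ex/Em 490/520 nm.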
Test [7] has the same target. In words: Acetylcholinesterase (AChE) small molecule antagonists: enzyme-based qHTS assay with human liver microsomes (AID 1347399; calls by dose curve; also: nearly all actives have a fitted effect of over 60% in size). The conditions noted are these: Potency: qHTS inhibition. The method, boiled down:
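Recombinant human AChE (50 mU/mL in the enzyme mix) and human liver microsomes (0.25 mg/mL final) were preincubated with compound and NADPH (0.25 mg/mL final) for 30 min at 37 C. Acetylthiocholine/DTNB was then added; thiocholine was read colorimetrically after 10 min at room temperature.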

The target in test [8] is Cytochrome P450 2C19 (Homo sapiens) (UniProt P33261). The test can be described thus: Cytochrome P450 Family 2 Subfamily C Member 19 (CYP2C19) small molecule antagonists: luciferase reporter qHTS assay (AID 1671197). Also: nearly all actives have a fitted effect of over 65% in size. Also: potency is read from the fitted curve at half-maximal effect. In a few lines: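 Quantitative high-throughput screen of the Tox21 library using CYP2C19 with proluciferin substrate. Reaction: NADPH regeneration, 37C, 1 h, after 10 min compound preincubation at room temperature. Readout: luminescence.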
Sequence of Cytochrome P450 2C19 (Homo sapiens) (P33261 whole entry, looked up): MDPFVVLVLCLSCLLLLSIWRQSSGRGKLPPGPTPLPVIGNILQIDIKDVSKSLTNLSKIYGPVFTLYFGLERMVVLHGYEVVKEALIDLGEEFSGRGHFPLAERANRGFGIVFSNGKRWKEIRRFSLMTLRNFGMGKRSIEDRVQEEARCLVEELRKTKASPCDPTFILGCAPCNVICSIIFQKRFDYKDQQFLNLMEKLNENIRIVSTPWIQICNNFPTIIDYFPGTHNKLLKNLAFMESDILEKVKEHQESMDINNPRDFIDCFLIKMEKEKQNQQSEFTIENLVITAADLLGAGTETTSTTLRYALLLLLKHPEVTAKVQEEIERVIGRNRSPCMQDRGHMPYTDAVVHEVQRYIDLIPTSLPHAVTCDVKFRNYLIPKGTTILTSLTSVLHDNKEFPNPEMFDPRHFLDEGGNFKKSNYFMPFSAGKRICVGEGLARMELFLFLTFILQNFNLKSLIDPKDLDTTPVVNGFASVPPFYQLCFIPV

The target of test [9] is Cytochrome P450 3A4 (Homo sapiens) (UniProt P08684). In words: Cytochrome P450 Family 3 Subfamily A Member 4 (CYP3A4) small molecule antagonists: luciferase reporter qHTS assay (AID 1671201). Also: nearly all actives have a fitted effect of over 50% in size. Also: potency is read from the fitted curve at half-maximal effect. In a few lines: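 CYP3A4 activity was followed with a P450-Glo proluciferin substrate. Test compounds in DMSO were preincubated 10 min; NADPH regeneration then ran 1 h, and light output was read 20 min after detection reagent.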
Sequence of Cytochrome P450 3A4 (Homo sapiens) (P08684 whole entry, looked up): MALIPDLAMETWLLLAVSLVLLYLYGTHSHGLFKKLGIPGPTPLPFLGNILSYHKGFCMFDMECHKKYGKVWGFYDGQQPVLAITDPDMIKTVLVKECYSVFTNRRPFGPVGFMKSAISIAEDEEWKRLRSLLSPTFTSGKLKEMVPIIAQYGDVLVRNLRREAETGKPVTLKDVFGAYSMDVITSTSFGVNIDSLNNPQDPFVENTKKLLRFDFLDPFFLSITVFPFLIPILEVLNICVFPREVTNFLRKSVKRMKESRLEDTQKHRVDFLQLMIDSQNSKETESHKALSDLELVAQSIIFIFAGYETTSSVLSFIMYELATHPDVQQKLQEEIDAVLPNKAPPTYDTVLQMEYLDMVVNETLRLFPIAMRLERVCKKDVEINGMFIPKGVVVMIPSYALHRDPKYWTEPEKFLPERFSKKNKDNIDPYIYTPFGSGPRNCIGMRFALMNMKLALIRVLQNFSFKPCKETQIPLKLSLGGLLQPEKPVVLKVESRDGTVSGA

Test [10] has as its target Nuclear receptor subfamily 1 group I member 2 (Rattus norvegicus) (UniProt Q9R1A7). In words: Rat pregnane X receptor (rPXR) activation by small molecules, qHTS assay (AID 1346983). Also: nearly all actives have a fitted effect of over 20% in size. The conditions noted are these: rPXR luciferase reporter cells, One-Glo luminescence, 24 h; stronger effect = higher value. In a few lines:
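Cell-based rPXR activation assay: rPXR cells, 2,000 per well, rested 5hr at 37 C, then exposed to compounds in DMSO for 24 hr at 37 C. Luciferase activity read by One-Glo luminescence after 30 min at room temperature.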

Test [11] addresses Nuclear receptor subfamily 1 group I member 2 (Homo sapiens) (UniProt O75469). In words: CYP3A4 induction through human pregnane X receptor (PXR) by small molecules, qHTS assay (AID 1346984). Also: nearly all actives have a fitted effect of over 40% in size. In a few lines: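 After 24 h at 37C with compound, DPX-2 cells (HepG2, co-transfected PXR response element and CYP3A4 promoter-luciferase) got 3uM final P450-Glo Luciferin-IPA for 3 h; One-Glo luminescence followed.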

Test [12] shares this target. In words: Human pregnane X receptor (PXR) activation by small molecules, qHTS assay (AID 1346985). Also: nearly all actives have a fitted effect of over 40% in size. In a few lines: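 DPX-2 cells (HepG2 co-transfected with a PXR response element and a CYP3A4-promoter luciferase construct) were seeded at 2,000 per well, rested 5 hr at 37C, then exposed to DMSO-dissolved compounds for 24 hr. Activation was read as luciferase luminescence.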

For test [13], the target named is Acetylcholinesterase (Homo sapiens) (UniProt P22303). The test can be described thus: Acetylcholinesterase (AChE) small molecule antagonists: colormetric cell-based qHTS assay (AID 1347395; calls by dose curve; also: nearly all actives have a fitted effect of over 30% in size). The method, boiled down:
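After overnight attachment at 37 C, SH-SY5Y cells get 30 min compound exposure; detection cocktail (acetylthiocholine, DTNB) then incubates 90 min at 37 C, and absorbance reflects AChE-generated thiocholine.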

Test [14] deals with Cytochrome P450 2D6 (Homo sapiens) (UniProt P10635). The test can be described thus: Cytochrome P450 Family 2 Subfamily D Member 6 (CYP2D6) small molecule antagonists: luciferase reporter qHTS assay (AID 1671196). Also: nearly all actives have a fitted effect of over 50% in size. Also: potency is read from the fitted curve at half-maximal effect. The method, boiled down: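 Chemicals tested for interference with CYP2D6 activity; proluciferin substrate, NADPH regeneration, 1 h at room temperature, luminescent detection.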
Sequence of Cytochrome P450 2D6 (Homo sapiens) (P10635 whole entry, looked up): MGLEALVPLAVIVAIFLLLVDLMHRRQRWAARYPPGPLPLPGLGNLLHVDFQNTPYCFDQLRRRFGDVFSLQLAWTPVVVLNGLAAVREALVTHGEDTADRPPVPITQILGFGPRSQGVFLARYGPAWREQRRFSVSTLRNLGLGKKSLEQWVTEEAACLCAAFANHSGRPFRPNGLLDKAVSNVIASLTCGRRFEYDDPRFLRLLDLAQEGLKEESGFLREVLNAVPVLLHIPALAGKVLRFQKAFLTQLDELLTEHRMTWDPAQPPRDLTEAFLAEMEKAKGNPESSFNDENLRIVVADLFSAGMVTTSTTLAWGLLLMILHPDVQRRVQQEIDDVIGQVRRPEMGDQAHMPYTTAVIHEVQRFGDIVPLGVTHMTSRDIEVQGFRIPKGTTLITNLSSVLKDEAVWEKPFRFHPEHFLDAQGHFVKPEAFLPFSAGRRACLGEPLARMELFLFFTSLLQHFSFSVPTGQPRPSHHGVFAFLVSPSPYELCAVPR

For test [15], the target named is Cytochrome P450 1A2 (Homo sapiens) (UniProt P05177). In words: Cytochrome P450 Family 1 Subfamily A Member 2 (CYP1A2) small molecule antagonists: luciferase reporter qHTS assay (AID 1671199). Also: nearly all actives have a fitted effect of over 50% in size. Also: potency is read from the fitted curve at half-maximal effect. The method, boiled down: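 Read-out is luminescence from luciferin detection reagent (20 min) proportional to CYP1A2 activity; compounds in DMSO preincubated 10 min with enzyme and proluciferin substrate, then NADPH regeneration solution, 1 h, room temperature.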
Sequence of Cytochrome P450 1A2 (Homo sapiens) (P05177 whole entry, looked up): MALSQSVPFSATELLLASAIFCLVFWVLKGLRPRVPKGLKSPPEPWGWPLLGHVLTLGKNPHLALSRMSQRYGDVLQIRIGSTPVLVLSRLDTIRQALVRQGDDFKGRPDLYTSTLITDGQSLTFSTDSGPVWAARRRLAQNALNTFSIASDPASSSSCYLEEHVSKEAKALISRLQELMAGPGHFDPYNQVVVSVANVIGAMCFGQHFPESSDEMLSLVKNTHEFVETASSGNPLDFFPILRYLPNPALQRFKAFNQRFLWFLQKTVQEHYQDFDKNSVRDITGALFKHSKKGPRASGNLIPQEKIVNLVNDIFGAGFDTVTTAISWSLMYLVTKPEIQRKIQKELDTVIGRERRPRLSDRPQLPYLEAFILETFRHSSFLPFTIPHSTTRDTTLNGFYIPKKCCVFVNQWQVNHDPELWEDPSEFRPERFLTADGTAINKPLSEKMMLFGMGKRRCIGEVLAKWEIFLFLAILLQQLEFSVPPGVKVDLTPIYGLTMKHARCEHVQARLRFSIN

Test [16] concerns the target Voltage-gated inwardly rectifying potassium channel KCNH2 (Homo sapiens) (UniProt Q12809). In words: Human Ether-a-go-go-Related Gene (hERG) channel small molecule antagonists: fluorescence cell-based qHTS assay (AID 1671200). The method, boiled down: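 In this thallium-flux screen, overnight-cultured U2OS cells bearing the channel are dye-loaded in darkness for an hour, rested 10 min at room temperature, and then monitored kinetically at 480/540 nm for two minutes post-stimulus.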
% is scaled to controls: 0 for no effect and ±100 for the full control effect.

Sequence of Voltage-gated inwardly rectifying potassium channel KCNH2 (Homo sapiens) (Q12809 whole entry, looked up): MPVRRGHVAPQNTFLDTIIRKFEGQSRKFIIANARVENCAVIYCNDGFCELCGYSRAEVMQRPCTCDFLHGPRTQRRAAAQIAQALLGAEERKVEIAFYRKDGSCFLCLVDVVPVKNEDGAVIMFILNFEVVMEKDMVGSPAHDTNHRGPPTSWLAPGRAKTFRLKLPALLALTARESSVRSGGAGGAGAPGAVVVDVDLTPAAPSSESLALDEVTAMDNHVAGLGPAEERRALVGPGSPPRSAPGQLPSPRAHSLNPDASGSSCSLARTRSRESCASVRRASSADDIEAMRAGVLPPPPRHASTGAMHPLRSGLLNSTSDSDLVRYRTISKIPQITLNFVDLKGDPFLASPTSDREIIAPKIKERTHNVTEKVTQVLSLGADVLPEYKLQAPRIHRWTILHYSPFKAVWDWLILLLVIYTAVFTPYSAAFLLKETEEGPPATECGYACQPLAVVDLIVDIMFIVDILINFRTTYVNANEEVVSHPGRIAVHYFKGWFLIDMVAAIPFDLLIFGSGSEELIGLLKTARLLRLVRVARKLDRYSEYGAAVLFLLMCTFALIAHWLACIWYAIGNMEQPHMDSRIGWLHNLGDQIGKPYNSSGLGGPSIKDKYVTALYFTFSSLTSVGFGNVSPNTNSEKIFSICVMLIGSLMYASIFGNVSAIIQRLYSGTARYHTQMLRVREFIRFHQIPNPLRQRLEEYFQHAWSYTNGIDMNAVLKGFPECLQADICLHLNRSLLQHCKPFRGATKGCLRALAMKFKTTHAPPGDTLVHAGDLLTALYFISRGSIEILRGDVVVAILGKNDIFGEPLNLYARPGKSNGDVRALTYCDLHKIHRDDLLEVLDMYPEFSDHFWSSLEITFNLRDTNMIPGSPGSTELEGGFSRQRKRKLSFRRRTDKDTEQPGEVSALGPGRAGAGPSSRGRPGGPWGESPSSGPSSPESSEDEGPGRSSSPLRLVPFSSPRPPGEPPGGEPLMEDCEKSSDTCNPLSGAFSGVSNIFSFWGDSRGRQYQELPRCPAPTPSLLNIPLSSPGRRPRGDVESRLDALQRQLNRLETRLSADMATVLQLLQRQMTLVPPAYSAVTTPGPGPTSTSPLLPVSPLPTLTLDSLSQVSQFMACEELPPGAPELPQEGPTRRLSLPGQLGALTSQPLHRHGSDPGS
Sequence of Cytochrome P450 2C9 (Homo sapiens) (P11712 whole entry, looked up): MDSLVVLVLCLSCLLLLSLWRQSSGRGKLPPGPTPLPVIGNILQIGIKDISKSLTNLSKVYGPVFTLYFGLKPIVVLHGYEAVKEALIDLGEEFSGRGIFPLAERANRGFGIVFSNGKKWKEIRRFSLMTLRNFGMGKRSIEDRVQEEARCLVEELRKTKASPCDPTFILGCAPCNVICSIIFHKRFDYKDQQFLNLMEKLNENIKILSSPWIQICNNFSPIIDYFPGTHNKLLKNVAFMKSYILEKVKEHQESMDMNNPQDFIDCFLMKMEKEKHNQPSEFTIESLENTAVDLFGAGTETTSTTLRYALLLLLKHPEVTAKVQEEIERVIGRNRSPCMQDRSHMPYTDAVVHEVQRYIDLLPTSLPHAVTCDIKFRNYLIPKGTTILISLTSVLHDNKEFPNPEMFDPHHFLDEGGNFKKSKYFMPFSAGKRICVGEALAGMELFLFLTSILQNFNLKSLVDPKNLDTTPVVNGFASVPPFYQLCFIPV
Sequence of Acetylcholinesterase (Homo sapiens) (P22303 whole entry, looked up): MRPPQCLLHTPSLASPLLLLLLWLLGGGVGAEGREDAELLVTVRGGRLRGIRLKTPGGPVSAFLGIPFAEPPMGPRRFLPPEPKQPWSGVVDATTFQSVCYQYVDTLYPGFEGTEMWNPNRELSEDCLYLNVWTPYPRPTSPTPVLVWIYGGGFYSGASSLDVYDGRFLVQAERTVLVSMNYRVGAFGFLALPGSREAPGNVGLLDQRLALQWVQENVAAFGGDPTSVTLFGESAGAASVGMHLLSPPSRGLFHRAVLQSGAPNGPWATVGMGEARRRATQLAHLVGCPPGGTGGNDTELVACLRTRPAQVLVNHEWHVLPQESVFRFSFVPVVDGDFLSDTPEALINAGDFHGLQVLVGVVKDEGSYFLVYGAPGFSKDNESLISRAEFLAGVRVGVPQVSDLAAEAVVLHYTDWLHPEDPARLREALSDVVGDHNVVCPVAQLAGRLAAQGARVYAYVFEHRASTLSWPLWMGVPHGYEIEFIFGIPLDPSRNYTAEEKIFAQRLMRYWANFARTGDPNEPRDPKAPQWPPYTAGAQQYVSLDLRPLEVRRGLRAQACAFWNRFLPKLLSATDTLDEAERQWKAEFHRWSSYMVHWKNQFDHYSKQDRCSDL
Sequence of Nuclear receptor subfamily 1 group I member 2 (Homo sapiens) (O75469 whole entry, looked up): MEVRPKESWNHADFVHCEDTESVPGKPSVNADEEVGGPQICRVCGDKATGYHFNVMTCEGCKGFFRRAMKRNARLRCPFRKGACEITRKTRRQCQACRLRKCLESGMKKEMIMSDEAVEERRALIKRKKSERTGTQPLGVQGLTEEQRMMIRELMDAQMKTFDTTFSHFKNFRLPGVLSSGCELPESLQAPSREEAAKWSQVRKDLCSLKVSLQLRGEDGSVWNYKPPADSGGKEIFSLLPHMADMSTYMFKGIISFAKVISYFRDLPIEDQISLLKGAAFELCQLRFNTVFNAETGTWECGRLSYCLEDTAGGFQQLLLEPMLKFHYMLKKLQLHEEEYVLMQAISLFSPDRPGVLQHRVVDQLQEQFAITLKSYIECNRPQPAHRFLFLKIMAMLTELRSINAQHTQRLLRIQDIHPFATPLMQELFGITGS

For the molecule `C=CC(N)=O`, in [1], the molecule was called inactive. For the same molecule, the Potency entry in [2], in [3] and in test [4] was “inactive” in each case.

`Clc1cccc(Cl)c1Cl`: the molecule was called inactive in test [1]. Also, the Potency entry in test [2], in [3], in [5], in [6], in test [7] and in test [4] was “inactive” each time. Moreover, the Potency result in [9] was “inactive”. Besides, the Potency in [8] is 35.2 µM (active) and inactive.

In the case of `C#CCN(C)[C@H](C)Cc1ccccc1`, the molecule was called inactive in test [1] and in test [11]. Besides, the Potency result in test [3], in [12], in test [13], in test [5], in test [6] and in test [7] was “inactive” each time. Moreover, the Potency result in test [4] and in [9] was “inactive” each time. Moreover, the max activation in test [10] is -1.33% (inactive). In addition, the Potency in [14] is 12.6 µM (active) and 17.4 µM (active); in test [15] it was 17.8 µM (active) and inactive.

As for `CCC12COCN1COC2`, the molecule was classed as inactive in test [1]. The Potency result in test [2], in [3], in [5], in test [6], in test [4] and in [15] was “inactive” in each case. Further, the Potency entry in [16] is “inactive”. For the same molecule, the Potency in test [8] is 35.6 µM (active); in [9], 40 µM (active) and inactive.

Regarding `CC(C)(C)OOC(=O)c1ccccc1`, in test [1], the molecule was classed as inactive. The Potency entry in [2], in test [3], in [5], in test [6], in test [7] and in test [14] was “inactive” each time. The Potency result in test [8], in [4], in test [15], in [16] and in test [9] was “inactive” each time.

As to `CCOP(OCC)OCC`, in test [1], the molecule was classed as inactive. For the same molecule, the Potency entry in [2], in test [3], in [5], in test [6], in test [7] and in [8] was “inactive” in each case. The Potency result in test [4], in test [16] and in test [9] was “inactive” each time.

As for `Nc1c(Cl)c(Cl)nc(C(=O)O)c1Cl`, the result in test [1] was inactive. The Potency result in test [2], in test [13], in test [5], in test [6], in [14] and in [16] was “inactive” throughout. Moreover, the Potency entry in test [9] is “inactive”. Besides, the Potency in test [3] is 56.1 µM (active) and inactive; in [8], “inactive and 8.22 µM (active)”; in test [15], 39.5 µM (active) and inactive.

Regarding `Cc1cc(Cl)ccc1O`, in [1], the molecule was called inactive. Further, the Potency entry in test [2], in [3], in [13], in [5], in [6] and in test [16] was “inactive” each time. In addition, in [9], the Potency entry was “inactive”. The Potency in [14] is 19.4 µM (active) and 12.6 µM (active).

As to `CCNc1nc(NC(C)(C)C)nc(SC)n1`, the result in [1] was inactive. Besides, the Potency result in test [2], in test [5], in [6], in test [14], in test [16] and in test [9] was “inactive” each time. The Potency in test [3] is 30.2 µM (active) and 48.6 µM (active); in [8] it was 17.6 µM (active) and 39.9 µM (active); in test [15] it was 7.01 µM (active) and 7.96 µM (active).

On to `c1ccc2c(c1)Oc1ccccc1O2`, for which, in test [1], the result was inactive. Further, the Potency entry in test [2], in test [3], in test [5], in [6], in [8] and in [4] was “inactive” in each case. Moreover, the Potency entry in test [9] was “inactive”.

`CCCCN(CCCC)SN(C)C(=O)Oc1cccc2c1OC(C)(C)C2`: in test [1], the call was inactive. Also, the Potency entry in test [2] was “inactive”. Besides, the Potency in [3] was 62.1 µM (active) and inactive; in [5], 57.3 nM (active) and 894 nM (active); in test [6], 36.2 nM (active) and 564 nM (active); in [14], 28.7 µM (active) and 35.6 µM (active); in [8] it was 36.2 µM (active) and 71 µM (active); in test [15] it was 36.2 µM (active) and 39.9 µM (active). Also, in [9], the Potency was 14.4 µM (active) and 12.6 µM (active).
